PubChem BioAssay AID2685 (National Center for Advancing Translational Sciences (NCATS), 2010)
The campaign covered roughly 320,000 compounds. About 2,100 (0.66%) were called active. Roughly 53% stayed inconclusive and do not appear here. Calls come from the whole dose curve; as a rule, active = well fitted inhibition curve with a large enough effect in the signal ratio, with a control signal flat (not every such curve was filed as active); inconclusive = small, poorly fitted or top-dose-only effect, or effect the other way, or a change in a side signal; inactive = flat fitted curve, though single readings scatter; the % refers to the signal ratio. What follows is part of a selection rich in actives, with near analogues and random picks from the rest.

assay: qHTS Assay for Lipid Storage Modulators in Drosophila S3 Cells; conditions: BODIPY lipid droplet fluorescence, 18-24 h, cells fed with added oleic acid; cell number change: measured here: cell count max response; series mostly up to 46.1 µM; lipid storage change, negative = inhibition: at the top concentration;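 for cell number change: cells counted by Cell Tracker Red CMTPX staining in the red channel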; for lipid storage change, negative = inhibition: % is set by controls: 0 for no effect and ±100 for the full control effect
Summary of the method: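 Laser-scanning cytometry quantifies lipid droplet accumulation (500–530 nm total intensity; droplet/cell object ratio) in oleic acid-fed (400 uM added) Drosophila S3 cells treated with a concentration series. 20 uM Triacsin C defined 100% inhibition.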
Potency is the fitted concentration of half-maximal effect.

SMILES	lipid storage change, negative = inhibition	cell number change	Potency	outcome
O=c1[nH]c(COc2ccc(Br)cc2Cl)nc2ccccc12	5.12% (inactive)	-15%		
Cc1cc(C)n(-c2nnc(C)n2/N=C/c2ccccc2O)n1		-5.58%	18.4 µM (active)	
O=S(=O)(NC1CC1)c1ccc(S(=O)(=O)N2CCC3(CC2)OCCO3)cc1	10.1% (inactive)	0.569%		
Cc1c(C(=O)NCc2cccnc2)sc2nc(-c3ccccc3)cn12	-2.55% (inactive)	-2.88%		
CCC(CC)C(=O)N(c1ccc(F)cc1)C1C=CS(=O)(=O)C1 (stereo not drawn)	21.6% (inactive)	-1.72%		
Cc1ccccc1C(=O)NCCn1cc(SCC(=O)NCC2CCCO2)c2ccccc21 (stereo not drawn)	-8.86% (inactive)	4.31%		
CN1CCN(NC(=O)c2ccc(S(=O)(=O)N3CC4(C)CC3CC(C)(C)C4)cc2)CC1 (stereo not drawn)	-1.05% (inactive)	3.86%		
COCCN(C(=O)CNC(=O)c1cccs1)C(C(=O)NC1CCCCC1)c1ccco1 (stereo not drawn)	6.95% (inactive)	-12.2%		
COc1ccc(-c2cc(-c3ccccc3)nc(SCC(=O)Nc3nccs3)c2C#N)cc1	11.7% (inactive)	6.74%		
Cc1ccc(N=c2sc(C)c(C)n2C)cc1	24.7% (inactive)	-18.9%		
CS(=O)(=O)NCCCCNc1ccc(C(F)(F)F)cc1[N+](=O)[O-]	3.4% (inactive)	4.42%		
OC(COc1ccccc1)CN1CCOCC1 (stereo not drawn)	0.356% (inactive)	9.9%		
CS(=O)(=O)N(CC(=O)Nc1ccccc1-c1ccccc1)c1ccccc1	3.31% (inactive)	6.57%		
O=C(c1ccco1)N1CCN(S(=O)(=O)c2cccc([N+](=O)[O-])c2)CC1	28.6% (inactive)	-1.91%		
Cc1ccc(NC(=O)CCN2C(=O)c3ccccc3C2=O)c(C)c1		5.45%		inactive
O=C(c1cccc(Cl)c1)N1CCCC(C(=O)N2CCCCCC2)C1 (stereo not drawn)	-16.5% (inactive)	-0.867%		
CCCCNC(=O)CCn1c(=O)c2cccn2c2ccc(F)cc21	-5.76% (inactive)	-8.11%		
CSc1nc(-c2ccccc2)nc(C(Cl)Cl)n1		-22.1%	8.2 µM (active)	
Cc1c(C(=O)NC(C)C)c(-c2ccccc2)nn1-c1ccccc1	6.49% (inactive)	-7.38%		
O=C(O)CSc1nc2sc3c(c2c(=O)n1-c1ccccc1)CCC3	2.01% (inactive)	10.3%		
Cc1ccc(CNC(=O)c2cc(C3CC3)nc3c2cnn3C(C)C)cc1		-11.5%		inactive
COc1ccc(CCNC(=O)C2CC(c3ccccc3[N+](=O)[O-])=NO2)cc1 (stereo not drawn)	5.21% (inactive)	17.6%		
Cc1ccc(NC2OC(CO)C(O)C(O)C2O)cc1 (stereo not drawn)		-12.8%		inactive

SMILES	lipid storage change, negative = inhibition	cell number change	Potency	outcome
COC(=O)c1ccccc1NC(=O)C1=CC(c2cccs2)=NS(=O)(=O)N1C		5.19%		inactive
CS(=O)(=O)N1CCC(C(=O)N2CCN(c3ccccc3F)CC2)CC1		9.98%		inactive
COc1ccc(-c2nc(CSCC(=O)N3CCC(C(N)=O)CC3)c(C)o2)cc1OC		-1.8%		inactive
CCOC(=O)c1cc(C)n(-n2cnnc2)c1C		1.94%	10.3 µM (active)	
Cc1ccsc1C(=O)OCC(=O)NC1CCS(=O)(=O)C1 (stereo not drawn)	-5.35% (inactive)	0.0545%		
COc1ccccc1C(=O)N/N=C(\C)CC(=O)Nc1ccc2c(c1)OCCO2		22.4%	16.4 µM (active)	
CCOC(=O)c1c(NC(=O)c2cccnc2)sc(C(C)=O)c1C	2.48% (inactive)	5.18%		
O=C(Nc1ccccc1C(=O)NCCCN1CCOCC1)c1ccccc1	12.1% (inactive)	15.2%		
CCN(CC)S(=O)(=O)c1ccc(N2CCOCC2)c(NS(=O)(=O)c2ccc(OC)cc2)c1		-20.4%	20.6 µM (active)	
CCO[C@@H]1OC(C(=O)NCc2nc3ccccc3[nH]2)=C[C@H](C)[C@H]1CCCO	-29% (inactive)	-18.5%		
CCOc1ccc(/C=C2\SC(=S)N(CCC(=O)Nc3ccc(C(=O)O)cc3)C2=O)cc1	-6.54% (inactive)	8.29%		
Cc1ccc(NC(=O)CC(NC(=O)c2ccccc2Cl)c2ccccc2)nc1 (stereo not drawn)	-13.8% (inactive)	12.3%		
c1ccc(N2CCN(c3ncccn3)CC2)cc1	-29.3% (inactive)	-7.61%		
CCOC(=O)N1CCN(C(=O)C(C)N(c2ccccc2)S(C)(=O)=O)CC1 (stereo not drawn)	14.9% (inactive)	2.57%		
O=C(Cc1ccccc1)NCc1n[nH]c(=S)n1-c1ccc(Br)cc1		12.1%		inactive
CCN(c1ccccc1)S(=O)(=O)c1cc(C(=O)O)ccc1C		-3.04%		inactive
CCOc1ccc(-n2c(=O)cc(N3CCN(c4ccc(F)cc4)CC3)[nH]c2=O)cc1	20.6% (inactive)	10.6%		
COc1ccc(OC)c(S(=O)(=O)N2CCC(C(=O)N3CCN(Cc4ccccc4)CC3)CC2)c1		-36.9%	8.2 µM (active)	
CC(C(=O)Nc1ccc(F)c(F)c1F)N(C)Cc1cccs1 (stereo not drawn)	-15.3% (inactive)	25.5%		
CCOc1ccc(NC(=O)CN2C(=O)CSC(C)C2=O)cc1 (stereo not drawn)	18.6% (inactive)	8.89%		
CCC(=O)N(CCC(c1ccccc1)c1ccco1)Cc1cccs1 (stereo not drawn)	3.42% (inactive)	1.01%		
CC(=O)c1c(C(C)=O)c(C)n(-c2ccc(C)c(NC(=O)c3ccccc3Cl)c2)c1C	7.18% (inactive)	-18.6%		
Cc1cc(C)c(C)c(S(=O)(=O)N2CCC(C(=O)N3CC(C)CC(C)C3)CC2)c1C (stereo not drawn)	-16.7% (inactive)	-11.8%		

SMILES	lipid storage change, negative = inhibition	cell number change	Potency	outcome
O=C(N/N=C1\CCCCc2ccccc21)c1ccccn1	4.38% (inactive)	8.38%		
O=C1Cc2ccccc2N1c1ccccc1	8.9% (inactive)	11.5%		
CCOc1ccc(S(=O)(=O)N/N=C(\C)C2CCCCC2)cc1		-18.4%	20.6 µM (active)	
COC(=O)c1sccc1S(=O)(=O)NC(C)c1cnn(-c2ccc(OC)cc2)c1C (stereo not drawn)	-6.72% (inactive)	19.6%		
CC(C)[C@H](NS(=O)(=O)c1ccc(Cl)cc1)C(=O)OCC(=O)c1c(N)n(C)c(=O)n(C)c1=O		-5.89%	29.1 µM (active)	
O=S(=O)(N/N=C/c1cccnc1)c1ccc(Cl)c(Cl)c1	-1.88% (inactive)	4.73%		
O=C(NC1CCCC1)C(c1ccc(Cl)cc1)N(C(=O)c1csnn1)C1CC1 (stereo not drawn)	-21.7% (inactive)	12.1%		
COC(=O)c1cc(OC)c(OC)cc1NC(=S)NC(=O)c1ccco1		-15.6%	18.4 µM (active)	
COC(=O)C1C2C=CC3(CN(C(C)c4ccc(OC)cc4)C(=O)C13)O2 (stereo not drawn)		-5.31%	16.4 µM (active)	
Cc1ccc(CNC(=O)CCNS(=O)(=O)c2ccc(C)cc2)cc1	0.234% (inactive)	-14.3%		
COc1cccc(NC(=O)COc2ccc3c(c2)CCC3)c1				inactive
Cn1c(SCC(=O)N2CCN(c3ccccc3)CC2)nnc1-c1ccccc1		1.56%		inactive
COCC(=O)N1CCC(Oc2ccc(C(=O)NCc3cc(C)n(C)n3)cc2)CC1		-3.12%	16.4 µM (active)	
O=C(CS(=O)(=O)c1ccccc1)N1CCCCCC1			14.6 µM (active)	
CCOC(=O)N1CCN(S(=O)(=O)c2ccc(Cl)cc2)CC1		24.3%		inactive
O=C(Nc1ccc2c(c1)OCCO2)c1ccc(Cl)c([N+](=O)[O-])c1		-0.392%	16.4 µM (active)	
O=C(CCc1nnc2n(Cc3ccc(Cl)cc3)c(=O)c3ccccc3n12)N1CCN(c2ccccn2)CC1		-18.3%		inactive
O=C(COC(=O)Cn1cnc2ccccc21)NCCc1ccc(Cl)cc1		22.6%	8.2 µM (active)	
Cc1ccc(C(=O)N[C@H](C(=O)OCc2nnc(-c3ccccc3)o2)C(C)C)cc1	-7.03% (inactive)	-21.1%		
Cc1sc2ncnc(SCC(=O)N3CCOCC3)c2c1C	11.6% (inactive)	-10.8%		
COc1ccc2c(c1)c(CC(=O)O)c(C)n2C(=O)c1ccc(Cl)cc1		3.94%		inactive
CC1CCCCC1NC(=O)CSc1nc2ccccc2[nH]1 (stereo not drawn)	5.65% (inactive)	3.6%		
CCOC(=O)COc1ccc(C)cc1-c1ccno1				inactive

SMILES	lipid storage change, negative = inhibition	cell number change	Potency	outcome
C=CCOc1ccccc1CNc1ccc2c(c1)OCCO2	2.79% (inactive)	-4.69%		
CN(Cc1c(C(=O)N/N=C/c2ccccc2)nnn1-c1nonc1N)c1ccccc1		-11.2%	4.61 µM (active)	
COc1ccc(CCN(Cc2ccc(C(C)C)cc2)S(=O)(=O)c2ccc(S(=O)(=O)N(C)C)cc2)cc1OC	0.0067% (inactive)	-3.06%		
Cc1ccccc1CS(=O)(=O)CCC(=O)NCc1ccccn1	-5.48% (inactive)	-19.8%		
N#Cc1ccc(OCC(=O)Nc2nc(-c3cccnc3)cs2)cc1	12.5% (inactive)	-1.13%		
O=C(CN1C(=O)c2cccnc2Oc2ccc(Cl)cc21)NCCc1ccccc1		10.9%		inactive
Cc1cc(=O)oc2cc(OCC(=O)OCC(=O)N(C)C3CCS(=O)(=O)C3)ccc12 (stereo not drawn)	-5.08% (inactive)	7.81%		
CN=C1S/C(=C\c2ccc(SC)cc2)C(=O)N1C		4.2%	0.13 µM (active)	
CCC(C)c1ccc(NC(=O)Nc2cnccn2)cc1 (stereo not drawn)		13.7%		inactive
CCC(O)(CC)C(=O)NN(C(=O)CCl)c1ccccc1		-5.65%	20.6 µM (active)	
COc1ccc(CNc2oc(-c3cccc4ccccc34)nc2C#N)cc1	-4.38% (inactive)	-5.87%		
Cc1oc2c(c1C(=O)NC(Cc1c[nH]c3ccccc13)C(=O)O)CCCC2 (stereo not drawn)	6.04% (inactive)	18%		
COc1ccc(Cc2noc(CN3CCCN(Cc4ccc(F)cc4)CC3)n2)cc1OC	1.97% (inactive)	-12.5%		
NC(=O)N/N=C/c1cn(-c2ccccc2)nc1-c1ccccc1	13.8% (inactive)	15.1%		
Cc1cc(=O)n(C)c(=O)n1CCCCOc1cccc([N+](=O)[O-])c1		11.9%		inactive
Cc1cc(/C=C2\SC(=S)N(Cc3ccco3)C2=O)c(C)n1-c1ccccc1	24.5% (inactive)	-3.86%		
COC(=O)[C@H](CCSC)NC(=O)Nc1cc(C)ccc1C				inactive
CCOC(=O)Cn1nc(C)c([N+](=O)[O-])c1C	2.28% (inactive)	2.33%		
CSCC[C@H](NC(=O)Nc1cccc(Br)c1)C(=O)O	-5.56% (inactive)	8.72%		
Cc1c(Cl)cccc1NC(=O)CCCCCN1C(=O)CCC1=O				inactive
CCCCN(C(=O)c1nn(C)c(=O)c2ccccc12)c1c(N)n(CC(C)C)c(=O)[nH]c1=O	6.7% (inactive)	3.88%		
COC(=O)CCCC1=CC2=CC(=O)C(C)(OC(=O)c3cccs3)C(=O)C2=CN1c1ccc(OC)cc1 (stereo not drawn)	5.26% (inactive)			
COC(=O)c1c(SCC(=O)Nc2ccc(C)cc2)nc(=O)[nH]c1C	-0.206% (inactive)	11%		
